The target in experiment [1] is T1, Aspartate--tRNA(Asp/Asn) ligase (Mycobacterium tuberculosis (strain ATCC 25618 / H37Rv)) (UniProt P9WFW3). Note: in the data most compounds retested in dose-response had high values.
T1 sequence (whole entry): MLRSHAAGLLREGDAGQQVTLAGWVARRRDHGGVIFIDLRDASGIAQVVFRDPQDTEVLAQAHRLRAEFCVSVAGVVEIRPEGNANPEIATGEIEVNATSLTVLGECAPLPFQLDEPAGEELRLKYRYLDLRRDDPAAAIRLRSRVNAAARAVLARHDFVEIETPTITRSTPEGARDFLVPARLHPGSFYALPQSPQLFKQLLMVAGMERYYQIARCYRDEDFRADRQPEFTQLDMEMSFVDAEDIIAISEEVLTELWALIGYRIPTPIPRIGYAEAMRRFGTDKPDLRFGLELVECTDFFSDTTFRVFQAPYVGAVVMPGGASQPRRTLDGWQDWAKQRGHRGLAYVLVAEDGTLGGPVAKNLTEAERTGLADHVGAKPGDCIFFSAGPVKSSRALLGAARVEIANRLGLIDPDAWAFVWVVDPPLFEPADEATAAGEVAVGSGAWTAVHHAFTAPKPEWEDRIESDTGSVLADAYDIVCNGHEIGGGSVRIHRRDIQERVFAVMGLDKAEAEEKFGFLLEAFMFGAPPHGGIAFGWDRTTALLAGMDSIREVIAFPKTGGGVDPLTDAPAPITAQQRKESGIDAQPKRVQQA
In words: Assay for Asp RNA synthetase-1 from Mycobacterium tuberculosis. The class given is functional. Further details: scale not given: direction of the effect not stated beside the values. Conditions: 30 µM.

For experiment [2], the target named is Shiga toxin 2 (Escherichia coli O157:H7) (UniProt P09385+P09386). In words: E. coli 0.157:H7 Shiga Toxin SOP - stx2 screening assay. Type of experiment: functional. The arrangement: scale not given: direction of the effect not stated beside the values. Conditions: 30 µM.

For `CC(C)CNC(=O)[C@H]1CCS(=O)(=O)[C@@H]2CN(Cc3cccc(Cl)c3)C[C@H]12`, the Percent Effect was -3.06% in experiment [1] and -29.7% in experiment [2].
For `O=C(O)C1(Cc2ccccc2Cl)CCN(c2ncccc2F)CC1`, in that order: 2.22% and -10.7%.
Consider `c1ccc(CN2CCCC(c3nccnc3-n3ccnc3)C2)cc1` (centres undefined), for which the Percent Effect is 2.31% in experiment [1] and -2.34% in experiment [2].
As to `CCS(=O)(=O)Nc1ccn(Cc2cccc(Cl)c2)n1`, the Percent Effect in experiment [1] is 4.7%; in experiment [2] it was -12.9%.
The corresponding values for `Cc1nn(C)c2c(N3CCN(C(=O)C4CCC4)CC3)ncnc12` are -3.19% and -37.9%.
The corresponding values for `CN(C)c1cncc(C2CCN(CCO)CC2)n1` are -2.69% and -4.99%.
The corresponding values for `Cn1ccnc1CN1CCN(Cc2cc(C#N)ccc2F)CC1` are -5.71% and 17.6%.
Take `CCc1nc(CN(C)C2CCN(CCn3cc(C#N)cn3)C2)no1` (centres undefined): the Percent Effect in experiment [1] turned out to be 9.06%; in experiment [2] it was 9.46%.
With `Cc1cccc(OCCC(=O)N2CCCN(C(N)=O)CC2)c1C`, the Percent Effect is 0.542% in experiment [1] and 7.91% in experiment [2].
`O=C(NCc1cccc(F)c1)N1CCC2(CC(=O)N(c3ccsc3)C2)C1` (centres undefined): the Percent Effect is -4.15% in experiment [1] and -7.69% in experiment [2].
With `CNc1nc(C(=O)N2CCCC(c3nccn3CC3CCC3)C2)cs1` (centres undefined), the Percent Effect in experiment [1] was 10.9%; in experiment [2], 2.21%.
On to `O=C(c1cnco1)N1CCCC(Cc2cccc3ncccc23)C1` (centres undefined), for which the Percent Effect in experiment [1] was 3.23%; in experiment [2], -27.4%.
Take `COCc1nc(C(=O)NS(=O)(=O)c2ccc(C)cc2C)cs1`: the Percent Effect is 0.811% in experiment [1] and -0.5% in experiment [2].
As to `CNS(=O)(=O)c1cccc(C(C)NCc2cccc(OC)c2)c1` (centres undefined), the Percent Effect in experiment [1] is 0.915%; in experiment [2], -24.3%.
For `CC(=O)N(Cc1ncc(C)o1)C1CCN(Cc2noc(C)n2)C1` (centres undefined), the Percent Effect was 5.42% in experiment [1] and 4.63% in experiment [2].
For `Cn1cc(-c2cnc(N3CCOCC3)nc2)cc1C(=O)O`, in that order: -4.12% and 9.97%.
As to `COc1ccc(C2=CCN(C(=O)CN(C)CC(C)C#N)CC2)cc1` (centres undefined), the Percent Effect in experiment [1] was -3.34%; in experiment [2], -65.5%.

(Values after ChEMBL document CHEMBL3988442, “University of Dundee, Small-Polar-MMV Screening Library” (2021).)
